High-throughput results (PubChem BioAssay)
Sampled rows, rich in hits. Any-hit rate of the full collection: about 3.4%.
proKLK7 act: activators of human kallikrein-7 zymogen. purified proKLK7, EDANS-DABCYL substrate fluorescence; 100% is mature enzyme control, 0% vehicle. AID 652039. activation, % at 7 µM. P49862. hit rate 0.9% among 370,000;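 active = activation above the mean of all tested compounds plus 3 SD, computed per campaign excluding outliers beyond control limits, cut at about 13% in these data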
PLCg1 inh: blocks human PLC-gamma1 enzyme activity | P19174 | purified PLC-gamma1, fluorogenic substrate, fluorescence | inhibition, % at 12.2 µM | hit rate 0.84% among 370,000
ADAM17 inh: inhibits human ADAM17; recombinant ADAM17, EDANS/DABCYL FRET peptide cleavage; hit rate 0.83% among 370,000; AID 720648; inhibition, % at 6.95 µM;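 active = inhibition above the mean of compounds lying between control limits plus 3 SD, set per campaign, cut at about 8.5% in these data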;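 note: 0% = DMSO-only wells as the low control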
sPLA2-III inh: Inhibits HGIII-sPLA2 liposome hydrolysis, primary screen. Q9NZ20. QFRET BODIPY PC-A2 liposome hydrolysis, fluorescence. inhibition, % at 12.2 µM. hit rate 0.56% among 370,000;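 active = inhibition above mean plus 3 SD of compounds lying within the high and low control bounds, cut at about 19% in these data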;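 note: 0% = median of test compound wells and 100% = no enzyme DMSO wells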
PLC-beta3 inh: blocks human PLC-beta3 enzyme activity. Q01970. Purified PLC-beta3, fluorogenic substrate, fluorescence. inhibition, % at 12.2 µM. hit rate 0.18% among 370,000; in the data active = inhibition above about 11%;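 note: 0% = median of compound wells on plate and 100% = full blocker control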
ADAM10 inh: inhibits human ADAM10; O14672; AID 720582; hit rate 0.62% among 370,000; inhibition, % at 7 µM; recombinant ADAM10, EDANS/DABCYL FRET peptide cleavage, 3 h;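 active = inhibition above a per-campaign cutoff equal to the mean of compounds falling between control-based bounds plus 3 SD, cut at about 20% in these data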;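 note: 0% = DMSO wells while the 100% control is not disclosed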
Target sequence (O14672 214-748 limits assumed): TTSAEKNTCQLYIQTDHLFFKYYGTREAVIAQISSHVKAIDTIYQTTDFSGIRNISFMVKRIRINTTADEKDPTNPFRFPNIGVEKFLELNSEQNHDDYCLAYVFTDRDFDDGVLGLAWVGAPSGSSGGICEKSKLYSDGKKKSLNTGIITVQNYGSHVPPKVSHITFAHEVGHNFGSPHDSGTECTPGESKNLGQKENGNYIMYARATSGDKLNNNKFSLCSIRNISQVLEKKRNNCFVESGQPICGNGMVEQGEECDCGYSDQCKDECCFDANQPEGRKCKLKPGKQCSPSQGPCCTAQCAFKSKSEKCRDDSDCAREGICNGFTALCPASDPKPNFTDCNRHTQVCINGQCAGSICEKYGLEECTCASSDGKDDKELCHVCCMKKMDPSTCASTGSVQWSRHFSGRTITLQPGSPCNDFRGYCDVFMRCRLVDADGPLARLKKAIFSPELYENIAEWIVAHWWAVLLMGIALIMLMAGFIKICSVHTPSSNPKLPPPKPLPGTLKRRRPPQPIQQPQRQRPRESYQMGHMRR
ADAM10 confirm: confirmation of inhibitors of human ADAM10; shares compounds with ADAM10 inh; ADAM10 QFRET peptide cleavage, EDANS fluorescence; inhibition, % at 6.95 µM; hit rate 1% among 2,100;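 active = inhibition above about 20% chosen separately for each screening run, limit read from the data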;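 note: 0% = DMSO wells and 100% = marimastat wells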
ADAM17 counter: ADAM17 inhibition, counter-screen for ADAM10 exosite hits; shares compounds with ADAM10 inh; ADAM17 QFRET peptide cleavage, EDANS fluorescence; inhibition, % at 6.95 µM; hit rate 0.5% among 2,100; AID 743214;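 active = mean triplicate inhibition above the solvent-only control wells' mean plus 3 SD, cut at about 12% in these data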;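 note: 0% = DMSO wells and 100% = marimastat wells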
ADAM10 counter: ADAM10 inhibition, counter-screen for ADAM17 exosite hits; shares compounds with ADAM17 inh; recombinant ADAM10, EDANS/DABCYL FRET peptide cleavage, 3 h; inhibition, % at 6.95 µM; hit rate 47% among 2,900;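 active = mean inhibition over the triplicate runs exceeds the activity threshold set in the earlier primary screen, cut at about 20% in these data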;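 note: 0% = DMSO wells and 100% = marimastat wells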
ADAM17 confirm: human ADAM17 inhibition, confirmation | shares compounds with ADAM17 inh | recombinant ADAM17, EDANS/DABCYL QFRET peptide cleavage | inhibition, % at 6.95 µM | hit rate 65% among 2,900;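 active = mean inhibition across replicates above the hit cutoff set in the primary screen, cut at about 8.5% in these data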;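 note: 0% = DMSO wells and 100% = marimastat wells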
PLCgamma1 ctr: counter-screen for PLC-beta3 inhibitors: inhibitors of human PLC-gamma1 | hit rate 3.1% among 3,300 | shares compounds with PLCg1 inh | purified PLC-gamma1, fluorogenic substrate, fluorescence | inhibition, % at 12.3 µM
PLCb3 confirm: human PLC-beta3 inhibition, confirmation; inhibition, % at 12.3 µM; hit rate 1% among 3,300; AID 743261; shares compounds with PLCg1 inh; purified PLC-beta3, fluorogenic substrate fluorescence; in the data active = inhibition above about 11%
* hit, by the source's call; . = no result given. Cut-off read from the data, not from the text of the source, unless noted: active = inhibition above about 9.5%; inactive = the rest.

SMILES	proKLK7 act	PLCg1 inh	ADAM17 inh	sPLA2-III inh	PLC-beta3 inh	ADAM10 inh	ADAM10 confirm	ADAM17 counter	ADAM10 counter	ADAM17 confirm	PLCgamma1 ctr	PLCb3 confirm
Cc1nn(Cc2ccccc2)c(C)c1/C=N/NC(=O)CNc1cccc(C(F)(F)F)c1	-0.4	9.6*	11.1*	-8.6	0.0	21.3*	3.6	0.6	18.9	10.1*	-10.9	-4.9
CCC1CN(C(=O)Nc2ccc(C)cc2)c2cc(C)ccc2O1 (stereo unspecified)	0.5	-2.0	4.1	2.2	-0.7	10.9	.	.	.	.	.	.
Cc1ccc(NC(=O)CN(C)C(=O)Cc2ccc(Cl)cc2Cl)cc1	-0.3	10.8*	5.8	-13.0	-0.2	30.0*	0.8	0.3	.	.	-9.8	-5.7
O=C(Nc1ccccc1C(F)(F)F)c1ccc(F)c(S(=O)(=O)N2CCOCC2)c1	0.8	13.1*	4.2	7.3	3.9	22.3*	2.8	-0.3	.	.	0.7	-4.3
Cc1ccc(NC(=O)COC(=O)CC2CC3CCC2C3)cc1S(=O)(=O)N1CCOCC1 (stereo unspecified)	0.2	11.5*	12.4*	-33.4	-2.0	23.3*	0.9	0.2	10.6	8.0	-5.8	-3.8
COC(=O)c1ccc(Cl)cc1NC(=O)/C=C/c1ccc(C)o1	0.1	-1.2	-2.9	-2.9	-0.9	-0.5	.	.	.	.	.	.
COc1cc(CNc2ncnc3c2ncn3[C@H]2CN(Cc3cccc(C(F)(F)F)c3)C[C@@H](CO)O2)cc(OC)c1OC	0.1	9.6*	9.7*	-37.3	3.1	22.7*	0.6	-0.8	14.2	10.1*	-2.4	2.5
COc1ccccc1C(C)NCC(=O)NCC(=O)Nc1ccc(F)c(F)c1F (stereo unspecified)	0.0	0.6	-3.7	3.3	0.0	0.9	.	.	.	.	.	.
CC1=C[C@]2(CN(CC3CC3)C3=N[C@H](c4ccccc4)CC(=O)N32)n2c(=O)n(-c3ccccc3)c(=O)n2C1	.	0.9	-2.1	2.6	-1.6	0.0	.	.	.	.	.	.
CCOC(=O)C1=C(C)N(C)C(=S)NC1c1cccc(Cl)c1Cl (stereo unspecified)	0.5	-0.5	0.3	12.7	4.7	-6.4	.	.	.	.	.	.
NC(=O)c1ccccc1OCC(=O)Nc1ccc2c(c1)OCCO2	0.3	6.3	-6.4	8.1	0.0	4.7	.	.	.	.	.	.
Cc1cccc(Nc2nc(N)c([N+](=O)[O-])c(NCc3ccco3)n2)c1	-0.5	13.9*	16.3*	-31.9	7.4	31.0*	2.2	1.4	20.0*	10.3*	-1.7	-15.0
O=C(c1ccc2c(=O)n3c(nc2c1)CCCCC3)N1CCN(c2ccc([N+](=O)[O-])cc2)CC1	0.7	1.2	3.3	-2.6	-5.8	-10.6	.	.	.	.	.	.
